Test results taken from PubChem BioAssay (NCI).
About 79,000 compounds went through this panel and 15% of them were active in at least one assay; those are over-represented in the sample as a whole. The source made the active and inactive calls. Cut-off read from the data, not from the text of the source: active = growth inhibition above about 70%; inactive = the rest.

Columns and labels:
[1] = NCI Yeast Anticancer Drug Screen. Data for the rad52 strain (AID 147);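 note: 0% = growth of vehicle-treated control cultures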; conditions: S. cerevisiae rad52 mutant growth inhibition, active compounds read high
Summary of the method: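 Genetically altered yeast (DNA damage repair defect) treated with compound; inhibition calculated relative to vehicle.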

[2] = NCI Yeast Anticancer Drug Screen. Data for the wt1 strain (AID 149);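 note: 0% = growth of vehicle-treated wt1 cultures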; conditions: S. cerevisiae wt1 strain (SPY 50644) growth inhibition, active compounds read high
Summary of the method: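 Growth inhibition read against vehicle controls after compound exposure of the wt1 yeast strain.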

[3] = NCI Yeast Anticancer Drug Screen. Data for the rad50EPP+ strain (AID 151);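 note: 0% = growth of vehicle-treated control cultures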; conditions: S. cerevisiae rad50 mutant strain, active compounds read high
Summary of the method: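 Strain rad50EPP+; compound exposure; % growth inhibition vs vehicle.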

[4] = NCI Yeast Anticancer Drug Screen. Data for the mgt1 strain (AID 153); conditions: S. cerevisiae mgt1 mutant growth inhibition, active compounds read high
Summary of the method: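 Read-out: yeast growth inhibition vs vehicle control. Strain mgt1, drawn from a panel altered in DNA damage repair or cell cycle control.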

[5] = NCI Yeast Anticancer Drug Screen. Data for the rad50 strain (AID 155);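 note: 0% = growth of vehicle-only cultures of the same strain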; conditions: S. cerevisiae rad50 strain growth inhibition, active compounds read high
Summary of the method: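 Readout: growth inhibition relative to vehicle-treated cultures. Compound exposure was carried out in a genetically defined yeast strain deficient in DNA damage repair.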

[6] = NCI Yeast Anticancer Drug Screen. Data for the mec2-1 strain (AID 157); conditions: S. cerevisiae mec2-1 strain, active compounds read high
Summary of the method: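 Cells of the genetically defined mec2-1 yeast strain are incubated with test compound. Inhibition of growth is calculated against vehicle-treated controls.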

[7] = NCI Yeast Anticancer Drug Screen. Data for the rad14 strain (AID 159);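 note: 0% = growth of vehicle-treated control cultures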; conditions: S. cerevisiae rad14 strain growth inhibition, active compounds read high
Summary of the method: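 Growth inhibition vs vehicle controls; genetically altered yeast strain (DNA damage repair defect) treated with test compounds.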

[8] = NCI Yeast Anticancer Drug Screen. Data for the sgs1 mgt1 strain (AID 161);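 note: 0% = growth of cultures given vehicle only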; conditions: S. cerevisiae sgs1 mgt1 strain, active compounds read high
Summary of the method: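 Mutant yeast exposed to compound; growth scored against vehicle-only wells.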

[9] = NCI Yeast Anticancer Drug Screen. Data for the CLN2oe strain (AID 163);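 note: 0% = growth of vehicle-only control cultures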; conditions: S. cerevisiae CLN2oe strain, active compounds read high
Summary of the method: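 Strain altered in cell-cycle control, incubated with compound; growth compared to solvent-treated controls.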

[10] = NCI Yeast Anticancer Drug Screen. Data for the cln2 rad14 strain (AID 165);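 note: 0% = growth equal to vehicle treated cultures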; conditions: S. cerevisiae cln2 rad14 strain, active compounds read high
Summary of the method: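 The screen exposed genetically defined yeast (cln2 rad14) to test compounds and scored growth inhibition relative to vehicle-treated controls.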

[11] = NCI Yeast Anticancer Drug Screen. Data for the bub3 strain (AID 167); conditions: S. cerevisiae bub3 mutant strain, active compounds read high
Summary of the method: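 Readout: yeast growth inhibition, expressed relative to vehicle-only wells. The test organism is a mutant strain from a panel with lesions in DNA repair or checkpoint genes.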

[12] = NCI Yeast Anticancer Drug Screen. Data for the wt2 strain (AID 169);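 note: 0% = growth of vehicle-treated yeast cultures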; conditions: S. cerevisiae wt2 strain growth inhibition, active compounds read high
Summary of the method: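 Steps: yeast strain treated with compound; growth recorded; inhibition calculated relative to cultures given vehicle alone.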

[13] = NCI Yeast Anticancer Drug Screen. Data for the mlh1 strain (AID 171);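 note: 0% = growth of vehicle-treated control cultures of the same strain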; conditions: S. cerevisiae mlh1 strain growth inhibition, active compounds read high
Summary of the method: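 Yeast screen: mutant strain plus compound, growth scored against vehicle control wells.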

[14] = NCI Yeast Anticancer Drug Screen. Data for the sgs1 strain (AID 173);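 note: 0% = growth of vehicle-only control cultures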; conditions: S. cerevisiae sgs1 mutant, active compounds read high
Summary of the method: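 Inhibition of yeast growth served as the measure. The mutant strain was treated with each compound, and growth was normalised to cultures receiving vehicle alone.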

[15] = NCI Yeast Anticancer Drug Screen. Data for the mlh1 rad18 strain (AID 175); conditions: S. cerevisiae mlh1 rad18 strain growth inhibition, active compounds read high
Summary of the method: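 Compound-treated yeast growth, normalised to vehicle controls. Strain bears defined DNA repair mutations.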

[16] = NCI Yeast Anticancer Drug Screen. Data for the rad18 strain (AID 177); conditions: S. cerevisiae rad18 mutant growth inhibition, active compounds read high
Summary of the method: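 Inhibition values reflect reduced yeast growth compared with vehicle-treated controls, using a strain engineered with a DNA damage repair defect.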

[17] = at 5.0 µM (retest, dose inferred, filed as 0.5)
[18] = at 50.0 µM (retest, dose inferred, filed as 5.0)

Measured: growth inhibition

O=C(c1ccccc1)C1C(c2ccccc2[N+](=O)[O-])N1C1CCCCC1 (stereo unspecified)
active: [1]; at 33.0 µM 80% | [1]; at 100.0 µM 89% | [2]; at 100.0 µM 80% | [3]; at 33.0 µM 80% | [3]; at 100.0 µM 82% | [4]; at 100.0 µM 83% | [5]; at 33.0 µM 71% | [5]; [18] 72% | [5]; at 50.0 µM 96.9% | [5]; at 100.0 µM 84% | [6]; at 50.0 µM 94.7% | [6]; at 100.0 µM 88% | [8]; [18] 75% | [8]; at 50.0 µM 93.6% | [9]; at 100.0 µM 78% | [10]; at 50.0 µM 83.2% | [11]; at 33.0 µM 70% | [11]; [18] 72% | [11]; at 50.0 µM 95% | [11]; at 100.0 µM 87% | [12]; at 100.0 µM 84% | [13]; at 100.0 µM 90% | [14]; at 33.0 µM 85% | [14]; at 100.0 µM 91% | [15]; [18] 80% | [15]; at 50.0 µM 96.2% | [16]; at 33.0 µM 88% | [16]; at 100.0 µM 91%
inactive: [1]; at 1.2 µM -1% | [1]; at 3.7 µM 7% | [1]; at 11.0 µM 30% | [2]; at 1.2 µM -1% | [2]; at 3.7 µM 1% | [2]; at 11.0 µM 8% | [2]; at 33.0 µM 41% | [3]; at 1.2 µM 5% | [3]; at 3.7 µM 19% | [3]; at 11.0 µM 48% | [4]; at 1.2 µM 1% | [4]; at 3.7 µM 2% | [4]; at 11.0 µM 10% | [4]; at 33.0 µM 52% | [5]; at 1.2 µM 2% | [5]; at 3.7 µM 3% | [5]; [17] -2% | [5]; at 11.0 µM 28% | [6]; at 1.2 µM 4% | [6]; at 3.7 µM 10% | [6]; [17] 1% | [6]; at 11.0 µM 23% | [6]; at 33.0 µM 66% | [6]; [18] 58% | [7]; at 1.2 µM -1% | [7]; at 3.7 µM 3% | [7]; at 11.0 µM 7% | [7]; at 33.0 µM 13% | [7]; at 100.0 µM 64% | [8]; [17] 15% | [9]; at 1.2 µM -4% | [9]; at 3.7 µM -2% | [9]; at 11.0 µM 3% | [9]; at 33.0 µM 38% | [10]; [17] -18% | [10]; [18] 13% | [11]; at 1.2 µM -11% | [11]; at 3.7 µM -2% | [11]; [17] -4% | [11]; at 11.0 µM -14% | [12]; at 1.2 µM 1% | [12]; at 3.7 µM 3% | [12]; at 11.0 µM 11% | [12]; at 33.0 µM 62% | [13]; at 1.2 µM 4% | [13]; at 3.7 µM 8% | [13]; at 11.0 µM 19% | [13]; at 33.0 µM 45% | [14]; at 1.2 µM 9% | [14]; at 3.7 µM 21% | [14]; at 11.0 µM 52% | [15]; [17] 0% | [16]; at 1.2 µM 10% | [16]; at 3.7 µM 23% | [16]; at 11.0 µM 65%

CC(C)(C)c1cc([N+](=O)[O-])cc([N+](=O)[O-])c1O
active: [5]; [18] 100% | [5]; at 50.0 µM 78.8% | [6]; [18] 99% | [6]; at 50.0 µM 72.2% | [8]; at 50.0 µM 84.3% | [10]; at 50.0 µM 73.4% | [15]; [18] 100%
inactive: [1]; at 1.2 µM -11% | [1]; at 3.7 µM -17% | [1]; at 11.0 µM -1% | [1]; at 33.0 µM 17% | [1]; at 100.0 µM 33% | [2]; at 1.2 µM -16% | [2]; at 3.7 µM -23% | [2]; at 11.0 µM -7% | [2]; at 33.0 µM 12% | [2]; at 100.0 µM 38% | [3]; at 1.2 µM -54% | [3]; at 3.7 µM -54% | [3]; at 11.0 µM -44% | [3]; at 33.0 µM -25% | [3]; at 100.0 µM -13% | [4]; at 1.2 µM -52% | [4]; at 3.7 µM -34% | [4]; at 11.0 µM 21% | [4]; at 33.0 µM -11% | [4]; at 100.0 µM 43% | [5]; at 1.2 µM -24% | [5]; at 3.7 µM -26% | [5]; [17] 46% | [5]; at 11.0 µM -5% | [5]; at 33.0 µM 1% | [5]; at 100.0 µM 22% | [6]; at 1.2 µM -61% | [6]; at 3.7 µM -47% | [6]; [17] 66% | [6]; at 11.0 µM -25% | [6]; at 33.0 µM -8% | [6]; at 100.0 µM 7% | [7]; at 1.2 µM -19% | [7]; at 3.7 µM -12% | [7]; at 11.0 µM 6% | [7]; at 33.0 µM 26% | [7]; at 100.0 µM 29% | [8]; [17] 0% | [8]; [18] 38% | [9]; at 1.2 µM 9% | [9]; at 3.7 µM 1% | [9]; at 11.0 µM 12% | [9]; at 33.0 µM 25% | [9]; at 100.0 µM 28% | [10]; [17] 46% | [10]; [18] 21% | [11]; at 1.2 µM -17% | [11]; at 3.7 µM -15% | [11]; [17] -13% | [11]; at 11.0 µM -2% | [11]; at 33.0 µM 9% | [11]; [18] 39% | [11]; at 50.0 µM 68.6% | [11]; at 100.0 µM 21% | [12]; at 1.2 µM -35% | [12]; at 3.7 µM -29% | [12]; at 11.0 µM -11% | [12]; at 33.0 µM 23% | [12]; at 100.0 µM 47% | [13]; at 1.2 µM -38% | [13]; at 3.7 µM -33% | [13]; at 11.0 µM -4% | [13]; at 33.0 µM 10% | [13]; at 100.0 µM 42% | [14]; at 1.2 µM -20% | [14]; at 3.7 µM -8% | [14]; at 11.0 µM 15% | [14]; at 33.0 µM 40% | [14]; at 100.0 µM 46% | [15]; [17] 50% | [15]; at 50.0 µM 67.7% | [16]; at 1.2 µM -30% | [16]; at 3.7 µM -13% | [16]; at 11.0 µM -18% | [16]; at 33.0 µM 17% | [16]; at 100.0 µM 30%
